TDP1 cell CPT: DT40-hTDP1 cell growth loss with CPT; chicken DT40 Tdp1-/-;hTDP1 cells + 20 nM CPT, ATP luminescence, 48 h; Potency, µM (highest dose often 46.2 µM), for inactives: at the top dose activity change, negative = growth inhibition, actives largely listed as inhibitors; hit rate 12% among 420,000; note: nearly all actives have a fitted effect of over 55% in size
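Chicken DT40 Tdp1-/- cells complemented with human TDP1, 400 cells/well, exposed to compounds plus 20 nM camptothecin for at least 48 h at 37 C; viability read as ATP content by CellTiter-Glo luminescence.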
VP16 counter: counter-screen for ROR gamma inhibitors: Gal4-VP16 reporter; hit rate 3.5% among 310,000; AID 2546; Drosophila S2 Gal4-VP16 UAS-luciferase, luminescence, 20 h; Potency, µM (titrated, usually from 53.6 µM), without a hit: at the highest dose activity, negative = inhibition, hits mostly inhibitors;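 note: Gal4-VP16 expression switched on by copper sulfate through the metallothionein promoter; nearly all actives have a fitted effect of over 50% in size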
TDP1 cell noCPT: qHTS for Inhibitors of human tyrosyl-DNA phosphodiesterase 1 (TDP1): qHTS in cells in absence of CPT; DT40 Tdp1-/- hTDP1 cells, no CPT, ATP luminescence, 48 h; Potency, µM (series often up to 46.2 µM), for the others: at the top dose activity change, negative = growth inhibition, usual class: inhibitors; hit rate 15% among 420,000; AID 686978, 2013; note: nearly all actives have a fitted effect of over 55% in size
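Growth of hTDP1-complemented DT40 Tdp1-knockout cells is measured by ATP luminescence after at least 48 hr compound exposure at 37 °C, with DMSO substituting for the 20 nM CPT used in the parallel screen.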
TDP1 inh: TDP1 (human) enzyme inhibition | recombinant TDP1, AlphaScreen DNA substrate cleavage | Potency, µM (doses to about 130 µM), for inactives: at the highest dose activity change, negative = inhibition, hits mostly inhibitors | hit rate 0.28% among 350,000 | AID 485290; note: nearly all actives have a fitted effect of over 40% in size
Target sequence (Q9NUW8 whole entry, looked up): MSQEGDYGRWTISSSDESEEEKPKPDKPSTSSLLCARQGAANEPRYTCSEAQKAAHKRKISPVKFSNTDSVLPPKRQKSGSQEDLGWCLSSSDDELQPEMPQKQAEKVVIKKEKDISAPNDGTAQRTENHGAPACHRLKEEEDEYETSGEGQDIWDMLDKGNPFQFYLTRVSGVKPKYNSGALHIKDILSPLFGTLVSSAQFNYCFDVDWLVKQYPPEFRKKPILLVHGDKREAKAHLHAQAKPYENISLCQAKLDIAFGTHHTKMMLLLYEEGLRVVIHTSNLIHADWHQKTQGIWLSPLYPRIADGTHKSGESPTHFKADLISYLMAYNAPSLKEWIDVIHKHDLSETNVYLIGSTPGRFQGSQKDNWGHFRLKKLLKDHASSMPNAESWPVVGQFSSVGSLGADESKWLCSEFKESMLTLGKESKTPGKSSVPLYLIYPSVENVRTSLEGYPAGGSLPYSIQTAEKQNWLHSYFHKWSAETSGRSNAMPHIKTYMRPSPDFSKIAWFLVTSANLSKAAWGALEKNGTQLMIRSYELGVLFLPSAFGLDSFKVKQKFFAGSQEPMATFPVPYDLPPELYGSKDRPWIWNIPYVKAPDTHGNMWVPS
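Compounds were preincubated with Tdp1 (1 nM final) for 15 min at room temperature before substrate (15 nM final) started a 5 min reaction; beads (10 ug/ml final) were then added for 10 min before AlphaScreen detection.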
RORgamma inh: inhibitors of mouse ROR gamma transcriptional activity; P51450; Drosophila S2 Gal4-RORgamma UAS-luciferase reporter, 20 h; Potency, µM (top dose mostly 53.6 µM), inactives show at the highest dose activity change, negative = inhibition, actives largely listed as inhibitors; hit rate 5.4% among 310,000; AID 2551; note: nearly all actives have a fitted effect of over 60% in size
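Luminescence from a UAS-regulated Photinus luciferase reporter in stably transfected Drosophila Schneider cells is measured; decreased signal marks ROR gamma inhibition. Fusion expression is induced by 700 uM copper sulfate for 20 hr.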
Numbers without * were called inactive; ? = inconclusive; . = no result given; [ ] = remark or other dose. Sampled rows, rich in hits. Any-hit rate of the full collection: about 19%. Calls come from the whole dose curve; as a rule, active = well fitted curve in the direction sought with a large enough effect; inconclusive = small, poorly fitted or top-dose-only effect, or another doubt; inactive = no such curve, though single readings can be large; an effect the other way counts as inactive or inconclusive. % is set by controls: 0 for no effect and ±100 for the full control effect; potency is the fitted concentration of half-maximal effect.

SMILES	TDP1 cell CPT	VP16 counter	TDP1 cell noCPT	TDP1 inh	RORgamma inh
Cc1c(-c2cccc(NC(=O)c3ccc(F)c(F)c3)c2)nc2ncccn12	?	.	13µM*	0.0%	.
CCCCCC(=O)NNC(=O)c1c(O)c2ccccc2n(CC)c1=O	?	0.8%	?	2.8%	43.0%
C/C(CC1CC(C)(C)OC1=O)=N\NC(N)=S (centres undefined)	26.7%	?	-7.7%	5.6%	?
CCOC(=O)c1[nH]c2ccccc2c1NC(=O)c1ccc(OC)c(OC)c1	?	.	?	5.9%	.
O=C(N[C@@H]1CCC(=O)N(CC[C@H](Sc2ccccc2)c2ccccc2)CC1)OCc1ccccc1	?	5.9%	23.1µM*	.	24.0%
Cc1noc(/C=C/c2nn(C)cc2Cl)c1[N+](=O)[O-]	20.6µM*	?	11.6µM*	5.1%	?
CCCCNC(=S)N(C)/N=C/c1ccc(OCC(=O)Nc2ccc(OC)cc2)c(OC)c1	23.1µM*	-8.3%	?	1.1%	-2.0%[10 µM]
Cc1ccc(C(=O)NC(=S)NCc2ccco2)cc1	-23.5%	?	?	5.1%	10µM*
CCCc1ccc(S(=O)(=O)N/N=C\c2ccc3c(c2)OCO3)cc1	?	-12.2%	6.1%	2.9%	3.6%
N/C(=N\OC(=O)c1ccc(Br)cc1)c1ccccc1	-19.7%	?	-6.2%	3.9%	?
Cc1c(C(c2ccc(O)cc2)c2c(C)n(C)n(-c3ccccc3)c2=O)c(=O)n(-c2ccccc2)n1C	-15.1%	-0.6%	-0.3%	2.3%	?
CCOc1ccc(CNC(=O)Cn2nc(C)c3nn(-c4ccc(Cl)cc4)c(C)c3c2=O)cc1OC	?	.	18.4µM*	2.7%	.
COC(=O)c1[nH]c2ccc(C)cc2c1NC(=O)NC1CCCCC1	9.1%	8.7%	0.4%	2.3%	-11.6%
COc1ccc2ccccc2c1/C=N/NC(=S)NCCN1CCOCC1	16.4µM*	4.47µM*	-12.4%	5.0%	4.47µM*
COc1cc(C(=O)N2CCc3c([nH]c4ccccc34)C2c2ccc(F)cc2)cc(OC)c1OC (centres undefined)	13µM*	.	14.6µM*	8.1%	.
CCOC(=O)/C(=C/c1ccc(OC(=O)c2ccccc2)cc1)C(C)=O	18.4µM*	?	?	5.3%	?
Cc1nc2ccc(NC(=O)Cc3cccs3)cc2s1	?	-8.7%	?	-2.1%	-5.6%
Cc1ccccc1C(=O)c1cccn1CC(=O)NCCCN1CCCCC1	-10.7%	0.7%	11.0%	1.2%	-0.2%
C/C=C1\NC(=O)[C@H](C)NC(=O)[C@@H](NC(=O)[C@H](Cc2ccc(O)cc2)NC(=O)[C@@H](NC(=O)/C(C)=C/C)C(C)C)[C@@H](C)OC(=O)[C@H](CCCc2ccc(O)cc2)NC(=O)[C@@H](CCC(=O)OC)NC1=O	2.1%	.	6.4%	.	.
Cc1ccc2nc(-c3ccc(-c4cccc(Cl)c4)cc3)c(NCc3ccccc3)n2c1	?	.	?	6.5%	.
Cc1ccnc(NS(=O)(=O)c2ccc(NC(=O)c3ccc(N4C(=O)CCC4=O)cc3)cc2)n1	8.0%	-3.7%	-14.0%	-5.5%	-2.7%
Cn1c(SC2=CS(=O)(=O)c3ccccc32)nc2ccccc21	2.31µM*	?	2.91µM*	5.2%	?
C=CCSc1n[nH]c(-c2ccc(OCCCC)cc2)n1	?	8.91µM*	?	2.2%	8.91µM*
COCCNC(=O)CN(C)S(=O)(=O)c1ccc2c(c1)OCCO2	-6.7%	-21.3%[0.365 µM]	-9.2%	2.6%	?
C[C@H]1C=C(C(=O)NCc2nc3ccccc3[nH]2)O[C@@H](OCCCCO)C1	-11.1%	.	-19.8%	.	.
SMILES	TDP1 cell CPT	VP16 counter	TDP1 cell noCPT	TDP1 inh	RORgamma inh
Cc1cccc(C)c1Nc1c(-c2ccc(N3CCOCC3)cc2)nc2cnccn12	?	10.6%	18.4µM*	5.2%	1.2%
COc1ccc(-c2cc(NC=O)c3ncc(-c4cccc(C(F)(F)F)c4)n3c2)cc1OC	23.1µM*	.	20.6µM*	.	.
O=C1C2C3C=CC(CO)(O3)C2C(=O)N1c1ccccc1-c1ccccc1 (centres undefined)	2.59µM*	2.24µM*	4.11µM*	10.1%	1.78µM*
O=C(CCCCl)N1CCc2[nH]c3ccccc3c2C1	8.3%	.	3.7%	5.1%	.
CC(=O)N1CCSc2ccc(S(=O)(=O)NCCc3cccc(C)c3)cc21	20.6µM*	-15.6%	10.3µM*	1.9%	?
CCOc1ccc(NC(=O)COC(=O)c2ccc3c(c2)OCCO3)cc1	-29.7%	.	3.0%	0.4%	.
CCc1nnc(NC(=O)c2sc3nc4cc(C)ccc4cc3c2N)s1	2.59µM*	-1.1%	2.91µM*	?	?
CC(=O)N1CCN(c2ccc(NC(=S)NC(=O)c3ccccc3)cc2)CC1	-13.1%	-10.5%	-12.5%	0.0%	-17.4%
Cc1cc(=O)oc2c3c(ccc12)OC/C3=N/N	-10.2%	-3.8%	30.2%	-1.3%	22.4%
Cc1ccc(Sc2ncccc2C(=O)NC2CCCCCC2)cc1C	5.0%	-4.0%	-20.8%	0.0%	-10.6%
O=C(NCc1n[nH]c(=S)n1-c1cccc(C(F)(F)F)c1)c1ccco1	6.6%	1.1%	1.1%	10.2%	-30.1%
COc1ccc(S(=O)(=O)Nc2cc(C)ccc2OC)cc1C	?	-16.4%	-28.6%	6.8%	-15.2%
COc1cccc(CNC(=O)CCS(=O)(=O)c2ccc3c(c2)NC(=O)C(C)S3)c1 (centres undefined)	?	-6.8%	-15.5%	-14.9%	6.8%
CCCN1CCC(=O)N(C(CSc2ccc(OC)cc2)c2ccccc2)CC1 (centres undefined)	.	-12.5%	.	9.1%	0.8%
COc1ccc(C2CC(=O)c3c(C)nc(N4CCN(Cc5ccccc5)CC4)nc3C2)cc1OC (centres undefined)	11.6µM*	-7.6%	13µM*	6.7%	?
O=C(CCS(=O)(=O)c1ccccc1)N(Cc1cccnc1)c1nc2c(Cl)cccc2s1	5.17µM*	.	5.17µM*	2.6%	.
COc1cc(C2CC(=O)c3cnc(N4CCN(Cc5ccccc5)CC4)nc3C2)cc(OC)c1OC (centres undefined)	7.31µM*	4.2%	7.31µM*	6.3%	2.6%
Cc1ccc(C)c(Cn2c(SCC(=O)NCc3ccccc3)nc3ccccc32)c1	?	.	18.4µM*	-1.2%	.

Screening results from PubChem BioAssay.
